# Compounds with a hit are over-represented: about 12% of the library has one in this group of screens.
# RORgamma inh = ROR gamma (mouse) transcription inhibition; Potency, µM (series often up to 53.6 µM), without a hit: at the highest dose activity change, negative = inhibition, hits mostly inhibitors; P51450; actives 5.4% (n = 310,000); Drosophila S2 Gal4-RORgamma UAS-luciferase reporter, 20 h; note: nearly all actives have a fitted effect of over 60% in size
# Target sequence (P51450 whole entry, looked up, the tested form may be a part): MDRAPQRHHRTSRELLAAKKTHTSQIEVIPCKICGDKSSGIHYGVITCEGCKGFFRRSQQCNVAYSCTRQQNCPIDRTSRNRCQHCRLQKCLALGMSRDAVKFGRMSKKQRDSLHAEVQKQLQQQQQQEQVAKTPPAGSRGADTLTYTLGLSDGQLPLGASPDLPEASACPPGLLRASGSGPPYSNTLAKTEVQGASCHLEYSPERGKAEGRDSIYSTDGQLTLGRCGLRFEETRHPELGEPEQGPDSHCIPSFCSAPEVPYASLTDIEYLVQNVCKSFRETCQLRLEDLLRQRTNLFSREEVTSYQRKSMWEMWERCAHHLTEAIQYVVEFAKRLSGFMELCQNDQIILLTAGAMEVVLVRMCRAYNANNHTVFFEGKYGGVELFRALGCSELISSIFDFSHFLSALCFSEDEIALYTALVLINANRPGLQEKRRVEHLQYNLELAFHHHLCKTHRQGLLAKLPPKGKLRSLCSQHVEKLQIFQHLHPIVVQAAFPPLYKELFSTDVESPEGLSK
#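 Drosophila Schneider cells stably carrying a metallothionein-driven Gal4 DBD–ROR gamma fusion and a UAS-Photinus luciferase reporter were exposed to compound for 1 hr, then induced with copper sulfate (700 uM final) for 20 hr at ambient temperature before luminescence reading.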
# Sfp inh = inhibitors of Bacillus subtilis Sfp phosphopantetheinyl transferase; Q9F4F7; Biochemical Sfp PPTase activity, qHTS; Potency, µM, inactives show largest response in the series, negative = inhibition, usual class: inhibitors; actives 3.5% (n = 310,000);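 note: the enzyme is Sfp with the accession as filed and its product quenches rhodamine fluorescence; 0% = enzyme reaction without inhibitor and -100% = no enzyme wells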
#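 Sfp 15 nM + cpd, 15 min RT; start w/ rhodamine-CoA 5 uM, BHQ-2-YbbR 12.5 uM (final); 50 mM Hepes pH 7.6, 10 mM MgCl2, 0.01% NP-40, 0.01% BSA; read 525/598 nm at 0 and 30 min.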
# VP16 counter = Gal4-VP16 reporter inhibition counter-screen | Drosophila S2 Gal4-VP16 UAS-luciferase, luminescence, 20 h | Potency, µM (doses to about 53.6 µM), for inactives: at the highest dose activity, negative = inhibition, hits mostly inhibitors | actives 3.5% (n = 310,000) | AID 2546;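 note: Gal4-VP16 expression switched on by copper sulfate through the metallothionein promoter; nearly all actives have a fitted effect of over 50% in size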
# PLK1 PBD block = inhibitors of human PLK1 polo-box domain binding; P53350; Plk1 PBD binding of FITC phosphopeptide, fluorescence polarization; Potency, µM, inactives show max response, negative = inhibition, actives largely listed as inhibitors; actives 2.8% (n = 360,000); AID 720504; note: series mostly up to about 57 µM; nearly all actives have a fitted effect of over 65% in size
# ALDH1A1 block = blocks purified human ALDH1A1 activity; P00352; Purified ALDH1A1, NADH fluorescence, propionaldehyde substrate; Potency, µM (titrated, usually from 75.3 µM), for inactives: top-dose activity, negative = inhibition, most hits filed as inhibitors; actives 7.3% (n = 220,000); AID 1030; active = well fitted inhibition curve with a large enough effect, not every such curve was filed as active; inconclusive = small, poorly fitted or top-dose-only effect, or another doubt; inactive = no such curve, though single readings can be large or run the other way;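 note: plate controls were no enzyme wells and a reference inhibitor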
# * hit, by the source's call; ? = inconclusive; / = no result given; [ ] = dose if it differs, or a comment. Unless noted, calls come from the whole dose curve; as a rule, active = well fitted curve in the direction sought with a large enough effect; inconclusive = small, poorly fitted or top-dose-only effect, or another doubt; inactive = no such curve, though single readings can be large; an effect the other way counts as inactive or inconclusive. Unless noted, % is set by controls: 0 for no effect and ±100 for the full control effect; potency is the fitted concentration of half-maximal effect.
SMILES,RORgamma inh,Sfp inh,VP16 counter,PLK1 PBD block,ALDH1A1 block
CCCCOc1ccc(S(=O)(=O)Nc2ccc(NC(C)=O)cc2)cc1,?,11.4%,?,-4.1%,2.1%
CN(C)CCNc1ccc2ncn3c4ccc(O)cc4c(=O)c1c23,/,/,/,11.9µM*,/
COc1cc2c(cc1OC)n(CC(=O)NC1CCCCCC1)n1c(C)cc(=O)nc21,10.3%,3.0%,-5.3%,26.7µM*,/
Cc1nn(C(C)C(=O)NCc2ccccc2F)c(=O)c2nn(-c3ccccc3)c(C)c12 (configuration not stated),8.8%,13.4%,8.0%,-13.3%,/
CCOC(=O)[C@]1(CC(=O)O)CCCC1=O,/,/,/,/,1.6%[13.5 µM]
O=C1C=C(c2cnc3ccccc3c2)C[C@@H](c2ccc3c(c2)OCO3)C1,/,/,/,-1.0%,/
CCCCOCCCNC(=O)C[C@@H]1C[C@@]2(C(=O)OCC)CCC=C2N(Cc2cccc3ccccc23)C1=O,/,/,/,-6.9%,/
CCN(CC)S(=O)(=O)c1ccc(NC(=O)CSc2cccc[n+]2[O-])cc1,6.7%,-8.2%,-4.2%,-13.1%,22.4µM*
c1csc(CCNc2ncnc3sc4c(c23)CCC4)c1,-42.6%,-0.6%,11.2µM*,-11.8%,-1.8%
COc1ccc(/C=N\NC(=O)c2ccc(F)cc2)cc1COc1ccccc1C(N)=O,7.0%,4.3%,8.0%,-7.1%,/
Cc1ccccc1S(=O)(=O)Oc1cccc2c(O)cccc12,7.08µM*,-18.0%,?,-3.5%,/
CCn1c(-c2cccc(S(=O)(=O)N3CCCC3)c2)n[nH]c1=S,?,-26.5%,-0.9%,-0.5%,/
Cc1ccc(C(=O)Nc2sc3c(c2C(=O)NCc2ccco2)CCCC3)cc1,?,7.3%,-28.4%,-2.5%,?
S=C(Nc1ccc(Cl)cc1)N(CCCN1CCOCC1)Cc1cccs1,12.6µM*,4.2%,9.7%,-4.2%,-9.6%
CCc1nc2ccc(C(=O)N3CCN(S(=O)(=O)CC)CC3)cn2c1N(CC)C(=O)NCCc1ccccc1,/,/,/,0.6%,/
O=C(NCCc1ccc(Cl)cc1)c1cc(-c2ccncc2)nc2ccccc12,7.6%,0.9%,-12.3%,-18.4%,/
CCCCCCC=C1CCC(CN2CCCC2)C1=O (configuration not stated),/,/,/,3.36µM*,/
COCCn1c(SCc2cc(C(C)=O)ccc2OC)nc2cc(Cl)ccc2c1=O,-24.8%,2.3%,?,-3.3%,17.8µM*
CC(C)C[C@@H](CC(=O)N[C@@H](CCC(=O)O)CC(=O)O)NC(=O)[C@@H]1CCCC[C@H]1NC(=O)C[C@H](CCCN)NC(=O)C[C@H](Cc1ccccc1)NC(=O)[C@@H]1CNCC[C@H]1N,6.2%,-9.0%,1.8%,/,-3.8%
CC(=O)OC1CC[C@]2(C)C(CC(OC(C)=O)[C@@]3(C)C4=CC(=O)OC(c5ccoc5)[C@]4(C)CCC23)C1(C)C (some centres not stated),12.6µM*,0.3%,-0.6%,/,4.0%
C=CC(=O)Nc1cccc(Nc2nc(N[C@H]3CC[C@H](N(C)C)CC3)nc3c2ncn3C(C)C)c1,/,/,/,-6.0%,/
COc1ccc(OC)c(CC(=O)Nc2ccc3c(c2)c(=O)n(C)n3Cc2cccc(C(F)(F)F)c2)c1,/,/,/,-10.2%,/
COc1cccc(CNC(=O)[C@@H]2CCCN2C(=O)OC(C)(C)C)c1,/,/,/,-8.0%,/
O=C(Nc1nc2ccccc2[nH]1)c1cccc(Cl)c1,3.98µM*,3.7%,4.47µM*,-10.3%,/
COc1cc(/C=C2\C(=O)ON=C2c2ccccc2)cc(Cl)c1O,?,-31.1%,12.6µM*,?,?
SMILES,RORgamma inh,Sfp inh,VP16 counter,PLK1 PBD block,ALDH1A1 block
COc1ccc(C)cc1NC(=O)CSc1nnc(COc2ccc(Cl)cc2)n1Cc1ccco1,?,?,?,-4.5%,-1.7%
CC(C)(C)C(=O)Nc1sc2c(c1C#N)CCCCC2,29.5%,-3.6%,-1.0%,-25.6%,-1.6%
CCCCCC(=O)N1C[C@H](O)[C@@H](n2cc(C3CC3)nn2)C[C@@H]1c1ccc(C)cc1,/,/,/,-4.5%,/
CC(C)(C)C(=O)Nc1ccccc1N1CCN(C(=O)c2ccc(Cl)cc2)CC1,11.8%,5.0%,1.1%,-8.0%,7.1%
COC(=O)[C@@]1(Cc2ccc(OC)cc2)[C@H]2c3cc(C(=O)N(C)C)n(Cc4ccc(O)c(OC)c4)c3C[C@H]2CN1C(=O)c1ccccc1,27.6%,-8.4%,-0.8%,/,-8.5%
Cc1nc(SCc2cccc(C(=O)O)c2)nc2c1CCCC2,?,-9.0%,-20.1%,26.7µM*,-6.4%
Cc1sc(NC(=O)C2CCCC2)c(C#N)c1C,30.2%,?,9.2%,26.7µM*,14.1µM*
CC(=O)Nc1ccc(-c2nnc(SCC(=O)c3ccc4c(c3)Cc3ccccc3-4)n2C)cc1,?,89.1µM*,?,-18.3%,?
CCOC1CC(C)(C)NC(=S)N1 (configuration not stated),-20.8%,-6.5%,-2.7%,-5.5%,-0.4%
CCCC(=O)NC(c1ccccc1Cl)c1c(O)ccc2ccccc12 (configuration not stated),6.2%[10 µM],3.1%,-9.1%,-5.6%,?
Cc1cc([N+](=O)[O-])ccc1N=Nc1c(N)[nH]n(-c2ccccc2)c1=O,18.1%,13.7%,-2.7%,?,?
Cc1nn(CCc2n[nH]c(=S)n2-c2ccc(F)c(Cl)c2)c(C)c1[N+](=O)[O-],7.08µM*,-16.1%,?,-12.9%,0.6%
CCn1c(CSc2nccn2C)nc2cc(C(=O)O)ccc21,-2.9%[10 µM],56.2µM*,-11.2%,-17.6%,?
CCCC/C=C/[C@@H](c1ccccc1)C1COC(=O)CC1O (some centres not stated),-6.4%,6.5%,-18.6%,/,/
CCOC(=O)N1CCN(C(=O)c2ccc3c(=O)n(Cc4ccccc4)c(=S)[nH]c3c2)CC1,12.6µM*,-2.4%,?,4.0%,?
CCOC(=O)CCNC(=O)c1ccc2nc(C3CCCCC3)oc2c1,?,21.1%,-5.3%,-2.0%,/
CC1CCN(C2CC(=O)N(c3ccccc3)C2=O)CC1 (configuration not stated),?,-14.2%,?,-1.8%,28.2µM*
c1ccc(-c2nnc3sc(Cc4cccs4)nn23)cc1,?,5.5%,17.2%,-9.0%,-35.0%
OC(c1ccccc1)c1nc(-c2ccccc2)cs1 (configuration not stated),/,/,/,-3.6%,/
CC1(C(=O)NS(=O)(=O)c2ccccc2OC(F)(F)F)CCN1C(=O)c1ccco1 (configuration not stated),/,/,/,-7.7%,/
Cn1c(CN2CCN(c3ccc(Cl)cc3)CC2)nc2ccccc21,6.31µM*,7.9%,?,-1.8%,3.5%
Cc1nc(NC(=O)c2ccccc2)sc1-c1csc(Nc2ccc(C(=O)O)cc2)n1,-32.7%,-23.4%,5.7%,?,/
CCC(=O)NC(=S)Nc1ccc(S(=O)(=O)NC2CCCCC2)cc1,-24.5%,-6.7%,-2.6%,2.1%,/
Cc1ccc(OCCCOc2cccc3cccnc23)cc1C,14.1µM*,89.1µM*,?,3.8%,5.0%
CCCCCCCCCCCCCCC(F)C(=O)O (configuration not stated),10.4%,22.8%,-8.5%,/,-0.8%
COc1ccc(OC)c(NC(=S)NCc2cccnc2)c1,6.4%,-11.8%,-18.0%,-18.6%,-9.1%
FC(F)Oc1ccc(NC(=S)NCc2ccccc2)cc1,12.6µM*,11.4%,?,-15.3%,2.3%

# Screening results deposited in PubChem by National Center for Advancing Translational Sciences (NCATS).
